Data taken from PubChem BioAssay (Tox21).
Several values for one entry are separate records, joined by “and”; a condition that tells them apart may be missing. Equal values may be shown once. Inconclusive results are not listed. Activity calls are given as the source filed them. Unless noted, calls come from the whole dose curve.

Key:
[1] = Nuclear factor erythroid 2-related factor 2/antioxidant responsive element (Nrf2/ARE) small molecule agonists: qHTS cell viability counter screen in human keratinocytes (AID 1919968; active = well fitted curve in the direction sought with a large enough effect in the repeat runs; an effect the other way counts as inactive or inconclusive; note: nearly all actives have a fitted effect of over 55% in size)
Procedure, shortened: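 Viability counter-screen: KeratinoSens reporter cells, DMSO-delivered compounds, 23 h at 37 C, CellTiter-Fluor fluorescence.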

[2] = Nuclear factor erythroid 2-related factor 2/antioxidant responsive element (Nrf2/ARE) small molecule agonists: luciferase reporter gene qHTS assay in human keratinocytes (AID 1919969); note: nearly all actives have a fitted effect of over 35% in size; note: potency is the fitted concentration of half-maximal effect
[3] = target: Gonadotropin-releasing hormone receptor (Homo sapiens) (UniProt P30968); assay: Human gonadotropin-releasing hormone receptor (GnRHR) small molecule agonists, calcium flux assay in GnRHR-HEK293 cells (AID 1920063); note: nearly all actives have a fitted effect of over 35% in size
Procedure, shortened: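 Tox21-format agonist screen using human GnRHR-expressing HEK293 cells and a fluorescent calcium dye; kinetic 3-min fluorescence reading after compound addition, 15-point concentration series run in triplicate.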

[4] = target: KiSS-1 receptor (Homo sapiens) (UniProt Q969F8); assay: Human kisspeptin (KISS1R) small molecule agonists, calcium flux assay in KISS1R-HEK293 cells (AID 1920064; active = well fitted curve in the direction sought with a large enough effect in the repeat runs; an effect the other way counts as inactive or inconclusive)
Procedure, shortened: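 Intracellular calcium mobilization in KISS1R-HEK293 cells was recorded by fluorescence (Ex/Em 480/540) for 3 min following compound addition to cells pre-loaded 1 h with calcium dye.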

[5] = G protein-coupled receptor (GPCR) small molecule agonists, calcium flux assay: HEK293 wild type cell line counter screen (AID 1920065)
Procedure, shortened: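 In this agonist-mode screen, ATP is the positive control and DMSO the vehicle. Cells grow 18 h before a 1 h dye incubation at 37 C; signal is taken at Ex/Em 480/540 over 3 min.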

[6] = cAMP Responsive Elements (CRE) small molecule antagonists, cell-based qHTS assay (AID 1963591; active = well fitted inhibition curve with a large enough effect in the signal ratio in the repeat runs, not every such curve was filed as active; the % refers to the signal ratio)
Procedure, shortened: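 qHTS in CRE-bla HEK 293T cells: compound in DMSO, then 0.25 uM NKH477 (final), 3 h at 37 °C/5% CO2; beta-lactamase FRET read-out after 2 h substrate incubation.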

[7] = target: Beta-2 adrenergic receptor (Homo sapiens) (UniProt P07550); assay: Adrenergic beta2 receptor (ADRB2) small molecule antagonists, cell-based qHTS assay (AID 1963592); note: series mostly up to about 92 µM; nearly all actives have a fitted effect of over 50% in size
Procedure, shortened: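 Cells (CHO, stable ADRB2 overexpression) incubated 18-20hr at 37C; compounds added from DMSO; agonist mix (1nM isoproterenol, 100uM IBMX, 25uM Ro-20-1724) added; 0.5hr RT; d2-cAMP and anti-cAMP-cryptate added; 1hr RT; 665/615 nm read.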

[8] = target: Beta-2 adrenergic receptor (Homo sapiens) (UniProt P07550); assay: Adrenergic beta2 receptor (ADRB2) small molecule agonists, cell-based qHTS assay (AID 1963593);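 note: CHO cells stably overexpressing human ADRB2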
Procedure, shortened: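 CHO cells stably over-expressing ADRB2 were plated overnight at 37C, then dosed with compounds plus a stimulation mix containing 100uM IBMX and 25uM Ro-20-1724 for 0.5hr at room temperature. cAMP was measured by HTRF competition, 1hr.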

[9] = p53 small molecule agonists, cell-based qHTS assay with rat liver microsomes (AID 1963578)
Procedure, shortened: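 Cells carrying a p53 response element–beta-lactamase reporter were plated and rested 5 h, then dosed with compound in DMSO plus rat liver microsomes and NADPH, each at 0.5 mg/mL final. After 16 h at 37 C, LiveBLAzer substrate was added for 2 h.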

[10] = p53 small molecule agonists, cell-based qHTS assay with human liver microsomes: qHTS cell viability counter screen (AID 1963579); note: nearly all actives have a fitted effect of over 45% in size
Procedure, shortened: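 Cytotoxicity counter screen: p53RE-bla, 4,000 cells/well; 5 h settle, 37 C/5% CO2; cpd + HLM 0.5 mg/mL + NADPH 0.5 mg/mL (final); 16 h, 37 C; CellTiter-Glo, 30 min RT, luminescence.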

[11] = p53 small molecule agonists, cell-based qHTS assay with rat liver microsomes: qHTS cell viability counter screen (AID 1963580); note: nearly all actives have a fitted effect of over 45% in size
Procedure, shortened: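 Viability is assessed in parallel with the p53 reporter read: HCT-116 p53RE-bla cells receive compounds plus rat microsomes and NADPH (0.5 mg/mL final apiece), incubate 16 h at 37 C, and then CellTiter-Glo luminescence is recorded.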

[12] = p53 small molecule agonists, cell-based qHTS assay: qHTS cell viability counter screen (AID 1963581); note: nearly all actives have a fitted effect of over 45% in size
Procedure, shortened: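 Compounds are pinned onto HCT-116 p53RE-bla cells and left 16 h at 37 C. Following the reporter FRET read, ATP is quantified by CellTiter-Glo luminescence after 30 min at room temperature.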

[13] = p53 small molecule agonists, cell-based qHTS assay (AID 1963582; active = well fitted activation curve with a large enough effect in the signal ratio in the repeat runs, not every such curve was filed as active; the % refers to the signal ratio)
Procedure, shortened: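 Agonist activity was scored from beta-lactamase FRET fluorescence in p53RE-bla cells treated 16 h at 37 C with compounds in DMSO, substrate incubation being 2 h at room temperature.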

[14] = target: 5-hydroxytryptamine receptor 2A (Homo sapiens) (UniProt P28223); assay: 5-hydroxytryptamine receptor 2A (HTR2A) small molecule antagonists, cell-based qHTS assay (AID 1963586); note: nearly all actives have a fitted effect of over 45% in size
Procedure, shortened: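 Antagonist-mode intracellular calcium assay: DOI (4 nM) added after 5 min compound pre-incubation at room temperature to dye-loaded HTR2A-CHO cells. Fluorescence followed for 3 min, sampled every second.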

[15] = target: 5-hydroxytryptamine receptor 2A (Homo sapiens) (UniProt P28223); assay: 5-hydroxytryptamine receptor 2A (HTR2A) small molecule agonists, cell-based qHTS assay (AID 1963587); note: nearly all actives have a fitted effect of over 30% in size
Procedure, shortened: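 CHO cells stably expressing human HTR2A, plated 18 h, loaded with calcium dye 1 h at 37 C. Agonist mode: compounds added and intracellular calcium fluorescence recorded kinetically for 2 min at 1 sec intervals.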

[16] = target: Muscarinic acetylcholine receptor M1 (Homo sapiens) (UniProt P11229); assay: Cholinergic receptor muscarinic 1 (CHRM1) small molecule antagonists, cell-based qHTS assay (AID 1963588); note: nearly all actives have a fitted effect of over 40% in size
Procedure, shortened: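 CHRM1-CHO calcium-flux assay, antagonist mode. Cells were seeded 18 h, dye-loaded 1 h at 37 C and given compound for 5 min at RT, then acetylcholine was added at 50nM. FDSS fluorescence was read 3 min; 15 concentrations, three runs.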

[17] = target: Muscarinic acetylcholine receptor M1 (Homo sapiens) (UniProt P11229); assay: Cholinergic receptor muscarinic 1 (CHRM1) small molecule agonists, cell-based qHTS assay (AID 1963589); note: nearly all actives have a fitted effect of over 35% in size
Procedure, shortened: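 Stable CHRM1-CHO cells (human receptor) were incubated 18 h, dye-loaded for 1 h at 37 C and exposed to test compounds for agonist activity, with calcium-dependent fluorescence followed kinetically.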

[18] = cAMP Responsive Elements (CRE) small molecule agonists, cell-based qHTS assay (AID 1963590)
Procedure, shortened: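 FRET-based beta-lactamase readout (LiveBLAzer B/G, 2 h RT) quantified CRE activation in HEK 293T CRE-bla cells after 3 h treatment with DMSO-dissolved compounds.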

[19] = target: D(2) dopamine receptor (Homo sapiens) (UniProt P14416); assay: Dopamine D2 receptor (DRD2) small molecule agonists, cell-based qHTS assay (AID 1963594); note: nearly all actives have a fitted effect of over 35% in size
Procedure, shortened: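 HEK293 cells stably expressing human DRD2, pre-treated with PDE inhibitor Ro20-1724 (0.1 mM final) and compound 10 min at room temperature, then stimulated with NKH477 (200nM […]) for 30 min. cAMP read by HTRF (665/620 nm).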

[20] = target: D(2) dopamine receptor (Homo sapiens) (UniProt P14416); assay: Dopamine D2 receptor (DRD2) small molecule antagonists, cell-based qHTS assay (AID 1963595; active = well fitted inhibition curve with a large enough effect in the signal ratio in the repeat runs, with a control signal flat; the % refers to the signal ratio)
Procedure, shortened: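 Readout: HTRF cAMP, cAMP-d2 competing with cellular cAMP for anti-cAMP cryptate, read after 1 h. Cells: DRD2-HEK293. Conditions: 0.1 mM Ro20-1724, 12 nM quinpirole, 200 nM NKH477, 30 min RT.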

Measured: Potency

Beta-2 adrenergic receptor (Homo sapiens), sequence (P07550 whole entry, looked up): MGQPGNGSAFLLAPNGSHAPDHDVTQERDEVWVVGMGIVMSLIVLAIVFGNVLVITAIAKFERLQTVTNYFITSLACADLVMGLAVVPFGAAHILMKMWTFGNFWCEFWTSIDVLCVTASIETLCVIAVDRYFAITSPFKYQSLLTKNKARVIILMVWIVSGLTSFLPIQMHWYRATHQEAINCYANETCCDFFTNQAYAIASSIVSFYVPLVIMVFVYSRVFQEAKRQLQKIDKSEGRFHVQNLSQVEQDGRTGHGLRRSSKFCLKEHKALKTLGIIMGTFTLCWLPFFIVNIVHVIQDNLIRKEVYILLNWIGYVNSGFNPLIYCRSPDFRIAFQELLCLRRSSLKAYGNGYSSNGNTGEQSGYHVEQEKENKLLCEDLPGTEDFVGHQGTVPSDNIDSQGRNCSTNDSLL
KiSS-1 receptor (Homo sapiens), sequence (Q969F8 whole entry, looked up): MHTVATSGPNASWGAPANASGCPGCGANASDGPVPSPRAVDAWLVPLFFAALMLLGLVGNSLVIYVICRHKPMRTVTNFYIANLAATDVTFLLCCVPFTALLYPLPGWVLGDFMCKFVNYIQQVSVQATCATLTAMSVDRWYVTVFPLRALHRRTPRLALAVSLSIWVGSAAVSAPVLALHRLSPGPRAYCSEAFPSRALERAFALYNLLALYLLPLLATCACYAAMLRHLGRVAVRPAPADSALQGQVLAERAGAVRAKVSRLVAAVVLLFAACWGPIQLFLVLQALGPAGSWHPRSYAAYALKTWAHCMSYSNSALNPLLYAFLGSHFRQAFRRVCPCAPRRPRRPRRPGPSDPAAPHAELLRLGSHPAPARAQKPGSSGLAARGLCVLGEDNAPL
Gonadotropin-releasing hormone receptor (Homo sapiens), sequence (P30968 whole entry, looked up): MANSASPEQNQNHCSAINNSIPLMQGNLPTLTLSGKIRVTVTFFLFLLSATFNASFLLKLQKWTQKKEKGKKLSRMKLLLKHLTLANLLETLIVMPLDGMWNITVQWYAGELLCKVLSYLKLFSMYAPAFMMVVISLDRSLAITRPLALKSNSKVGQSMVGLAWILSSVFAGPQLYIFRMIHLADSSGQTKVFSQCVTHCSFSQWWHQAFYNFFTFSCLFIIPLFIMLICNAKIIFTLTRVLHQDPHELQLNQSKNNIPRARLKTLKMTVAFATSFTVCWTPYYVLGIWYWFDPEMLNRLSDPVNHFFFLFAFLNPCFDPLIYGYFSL
Muscarinic acetylcholine receptor M1 (Homo sapiens), sequence (P11229 whole entry, looked up): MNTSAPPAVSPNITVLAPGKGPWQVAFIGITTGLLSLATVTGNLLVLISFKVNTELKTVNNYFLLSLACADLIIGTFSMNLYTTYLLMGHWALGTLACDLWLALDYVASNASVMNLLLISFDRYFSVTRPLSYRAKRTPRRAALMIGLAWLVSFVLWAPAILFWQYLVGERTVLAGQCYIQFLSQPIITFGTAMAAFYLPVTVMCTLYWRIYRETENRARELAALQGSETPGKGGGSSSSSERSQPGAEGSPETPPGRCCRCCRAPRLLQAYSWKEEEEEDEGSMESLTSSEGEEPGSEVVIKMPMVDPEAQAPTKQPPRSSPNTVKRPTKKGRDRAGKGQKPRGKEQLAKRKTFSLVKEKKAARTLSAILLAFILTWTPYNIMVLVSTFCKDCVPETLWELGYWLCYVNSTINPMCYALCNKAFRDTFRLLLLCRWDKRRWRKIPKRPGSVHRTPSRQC
5-hydroxytryptamine receptor 2A (Homo sapiens), sequence (P28223 whole entry, looked up): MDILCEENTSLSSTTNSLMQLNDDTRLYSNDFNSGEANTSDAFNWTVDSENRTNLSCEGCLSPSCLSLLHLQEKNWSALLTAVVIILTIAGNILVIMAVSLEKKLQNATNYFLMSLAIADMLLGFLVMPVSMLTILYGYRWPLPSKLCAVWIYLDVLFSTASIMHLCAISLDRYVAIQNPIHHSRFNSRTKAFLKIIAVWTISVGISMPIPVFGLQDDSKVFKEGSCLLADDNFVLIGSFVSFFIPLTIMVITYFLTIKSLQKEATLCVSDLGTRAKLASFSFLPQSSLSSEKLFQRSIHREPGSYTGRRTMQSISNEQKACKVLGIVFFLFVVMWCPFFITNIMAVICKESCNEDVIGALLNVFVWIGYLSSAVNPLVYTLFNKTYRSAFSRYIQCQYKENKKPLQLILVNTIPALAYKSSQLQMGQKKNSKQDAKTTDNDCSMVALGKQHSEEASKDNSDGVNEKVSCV
D(2) dopamine receptor (Homo sapiens), sequence (P14416 whole entry, looked up): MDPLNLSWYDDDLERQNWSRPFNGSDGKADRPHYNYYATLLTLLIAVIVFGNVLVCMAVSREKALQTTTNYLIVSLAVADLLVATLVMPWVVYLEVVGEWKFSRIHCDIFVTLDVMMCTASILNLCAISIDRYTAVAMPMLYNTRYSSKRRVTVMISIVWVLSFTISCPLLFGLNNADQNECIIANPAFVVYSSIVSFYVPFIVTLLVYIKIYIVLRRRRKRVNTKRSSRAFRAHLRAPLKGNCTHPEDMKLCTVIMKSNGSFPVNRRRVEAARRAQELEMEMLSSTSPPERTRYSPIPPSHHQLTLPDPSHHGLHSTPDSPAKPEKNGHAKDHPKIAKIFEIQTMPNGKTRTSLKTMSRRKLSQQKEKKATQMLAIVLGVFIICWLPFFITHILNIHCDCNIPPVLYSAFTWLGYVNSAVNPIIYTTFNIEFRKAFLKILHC

COc1cc2c(c(OC)c1OC)-c1ccc(OC)c(=O)cc1[C@@H](NC(C)=O)CC2
active: [2] 152 nM and 217 nM and 188 nM
inactive: [1] | [3] | [4] | [5] | [6] | [7] | [8]

CCNc1ccccc1
not listed: [5] | [8]
inactive: all other assays above

C=CC(=O)OCCCCCCCC(C)C
not listed: [5] | [11]
inactive: all other assays above

COC1=CC(=O)C[C@@H](C)[C@]12Oc1c(Cl)c(OC)cc(OC)c1C2=O
not listed: [9] | [12] | [13] | [14] | [15] | [16] | [17] | [18]
inactive: all other assays above

CC(C)C(=O)Nc1ccc([N+](=O)[O-])c(C(F)(F)F)c1
not listed: [9] | [13] | [14] | [15] | [16] | [17] | [18]
inactive: all other assays above

CC[N+](CC)(CC(=O)Nc1c(C)cccc1C)Cc1ccccc1
not listed: [9] | [11] | [13]
inactive: all other assays above

CC1(C)OC(=O)NC1=O
not listed: [5] | [15] | [19]
inactive: all other assays above
